PubChem BioAssay
Values joined by “and” are separate entries in the source; they are usually repeats but may differ in a detail not shown here. Equal values may be shown once. Active and inactive are the calls of the source.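 The calls were made as follows, unless noted: active = compounds whose cell count with miR-34 switched on is under 0.7 times the count with it off; inactive = the rest.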

Key:
[1] = viability loss with induced miR-34 in A549 – imaging, A549 dox-inducible miR-34, nuclei and caspase counts, primary screen (AID 1347080); conditions: A549 miR-34 inducible, Hoechst nuclei count, 48 h
[2] = MELAS cybrid and Rieske KO viability enhancers – cell-based, MELAS cybrids, Rieske KO mouse fibroblasts, CellTiter-Glo, primary screen (AID 1508586;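 active = mean z-score across replicates of 1.96 or higher in either the MELAS or the Rieske mutant cell line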;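 also: z relative to plate mean and SD of compound and empty wells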); conditions: low glucose
[3] = biological target: NAD(+) hydrolase SARM1 (Homo sapiens) (UniProt Q6SZW1); experiment: blocking NAD cleavage by SARM1 SAM-TIR – cell lysate, NAD-Glo luminescence (AID 1508614;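 active = compound whose remaining NAD level is above about 45 nM, limit read from the data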;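 also: higher remaining NAD means stronger inhibition of SARM1 NADase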); conditions: SAM-TIR HEK293T lysate NADase, at 1 µM, stronger effect = higher value
[4] = biological target: Mitogen-activated protein kinase 7 (Homo sapiens) (UniProt Q13164); experiment: Gal4-ERK5 driven luciferase induction – cell-based, HTS, primary screen (AID 1508626;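 active = luciferase signal above three times the same-plate solvent-only control wells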;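 also: luciferase driven by Gal4-ERK5 fusion binding five Gal4 sites before minimal TATA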); conditions: HeLa Gal4-ERK5 transactivation, 18 h, at 5 µM, stronger effect = higher value
[5] = stronger effect = lower value, cell number ratio, induced over uninduced
[6] = measured here: relative caspase fold change +Dox/-Dox
[7] = measured here: total cells with miR-34 induction, stronger effect = lower value
[8] = measured here: total cells without miR-34 induction
[9] = MELAS cybrid survival, CellTiter-Glo 48 h, stronger effect = higher value
[10] = Rieske KO mouse fibroblast survival, CellTiter-Glo 72 h

Chain of NAD(+) hydrolase SARM1 (Homo sapiens) (Q6SZW1 whole entry, looked up, the tested form may be a part): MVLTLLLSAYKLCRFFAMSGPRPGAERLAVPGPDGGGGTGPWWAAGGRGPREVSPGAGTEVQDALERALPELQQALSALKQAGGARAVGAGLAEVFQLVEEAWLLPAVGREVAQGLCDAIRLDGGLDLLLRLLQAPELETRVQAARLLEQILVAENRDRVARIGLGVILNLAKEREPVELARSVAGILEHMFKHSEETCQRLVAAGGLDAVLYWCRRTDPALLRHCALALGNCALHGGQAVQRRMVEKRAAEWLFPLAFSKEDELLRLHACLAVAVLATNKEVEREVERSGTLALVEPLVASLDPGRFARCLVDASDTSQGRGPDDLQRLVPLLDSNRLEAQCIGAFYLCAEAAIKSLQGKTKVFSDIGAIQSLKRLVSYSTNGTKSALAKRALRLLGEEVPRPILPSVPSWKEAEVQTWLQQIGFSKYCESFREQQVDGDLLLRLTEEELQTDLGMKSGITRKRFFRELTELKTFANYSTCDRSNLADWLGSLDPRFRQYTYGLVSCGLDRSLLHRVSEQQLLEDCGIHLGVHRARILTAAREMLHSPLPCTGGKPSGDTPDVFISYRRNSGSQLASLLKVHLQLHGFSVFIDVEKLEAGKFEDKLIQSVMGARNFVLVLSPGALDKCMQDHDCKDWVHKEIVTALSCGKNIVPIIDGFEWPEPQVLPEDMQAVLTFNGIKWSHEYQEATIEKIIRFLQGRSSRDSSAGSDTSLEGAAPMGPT
Chain of Mitogen-activated protein kinase 7 (Homo sapiens) (Q13164 whole entry, looked up, the tested form may be a part): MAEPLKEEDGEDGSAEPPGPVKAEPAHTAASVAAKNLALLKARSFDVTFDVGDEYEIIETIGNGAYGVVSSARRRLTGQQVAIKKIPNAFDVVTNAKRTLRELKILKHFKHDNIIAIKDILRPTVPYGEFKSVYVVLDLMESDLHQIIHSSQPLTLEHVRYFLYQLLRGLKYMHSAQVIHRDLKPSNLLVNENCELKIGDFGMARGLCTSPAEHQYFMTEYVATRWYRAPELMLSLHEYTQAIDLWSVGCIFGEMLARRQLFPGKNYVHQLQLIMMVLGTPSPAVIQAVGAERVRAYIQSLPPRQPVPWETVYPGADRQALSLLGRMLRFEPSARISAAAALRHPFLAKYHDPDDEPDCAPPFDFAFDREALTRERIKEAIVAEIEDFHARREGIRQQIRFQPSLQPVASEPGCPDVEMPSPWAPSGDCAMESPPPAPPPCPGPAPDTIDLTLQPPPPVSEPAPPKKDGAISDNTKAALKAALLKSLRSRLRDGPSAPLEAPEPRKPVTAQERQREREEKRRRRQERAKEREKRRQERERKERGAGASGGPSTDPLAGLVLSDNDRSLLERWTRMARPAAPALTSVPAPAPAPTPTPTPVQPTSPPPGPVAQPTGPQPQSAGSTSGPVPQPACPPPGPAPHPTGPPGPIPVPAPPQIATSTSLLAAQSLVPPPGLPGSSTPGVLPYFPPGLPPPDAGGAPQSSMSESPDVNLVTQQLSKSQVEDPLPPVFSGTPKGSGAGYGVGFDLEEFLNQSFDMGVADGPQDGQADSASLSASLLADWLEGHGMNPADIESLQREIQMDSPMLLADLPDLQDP

| Structure (SMILES) | fold change [1, 5] | fold change [1, 6] | cell count [1, 7] | cell count [1, 8] | z-score [2, 9] | z-score [2, 10] | remaining NAD [3] | luciferase signal [4] |
| --- | --- | --- | --- | --- | --- | --- | --- | --- |
| O=C1c2cccc(O)c2C(=O)c2c(O)cccc21 | 0.868 (inactive) | 4.67 | 9530 | 11000 | 0.3 (inactive) | 0.397 | 10 nM (inactive) | 176 AU (inactive) |
| CCCCOC(=O)c1ccc(N)cc1 | 0.764 (inactive) and 0.971 (inactive) | 1.56 and 1.88 | 6730 and 8980 | 8820 and 9260 | 0.902 (inactive) | -0.282 | 10 nM (inactive) | 56 AU (inactive) |
| CCCCOc1ccc(C(=O)CCN2CCCCC2)cc1 | 0.869 (inactive) and 0.898 (inactive) and 0.904 (inactive) | 1.13 and 0.697 and 1.7 | 8270 and 5950 and 11300 | 9520 and 6630 and 12500 | -0.438 (inactive) and 1.08 (inactive) | 0.0294 and 0.0562 | 10 nM (inactive) | 40 AU (inactive) |
| Cc1c(N(C)CS(=O)(=O)O)c(=O)n(-c2ccccc2)n1C | 0.886 (inactive) and 0.92 (inactive) | 1.09 and 6.36 | 8550 and 11500 | 9640 and 12500 | -1.12 (inactive) | -0.298 | 10 nM (inactive) | 40 AU (inactive) |
| Cc1cc(=O)n(-c2ccccc2)n1C | 0.939 (inactive) and 0.859 (inactive) and 0.88 (inactive) | 0.938 and 0.796 and 1.12 | 8700 and 7960 and 10700 | 9270 and 12100 | -0.258 (inactive) and 0.556 (inactive) | -0.2 and -0.0597 | 10 nM (inactive) | 116 AU (inactive) |
| CC(NCCC(c1ccccc1)c1ccccc1)c1ccccc1 (stereo not drawn) | 0.975 (inactive) | 1.46 | 2830 | 2900 | -0.775 (inactive) | -0.331 | 10 nM (inactive) | 36 AU (inactive) |
| C[N+]12CCC(CC1)C(OC(=O)C(O)(c1ccccc1)c1ccccc1)C2 (stereo not drawn) | 0.841 (inactive) and 0.859 (inactive) | 1.4 and 1.29 | 8530 and 9960 | 10100 and 11600 | 0.605 (inactive) | -0.405 | 10 nM (inactive) | 48 AU (inactive) |
| CC1(C)OC(=O)NC1=O | 0.858 (inactive) and 0.827 (inactive) | 1.35 and 1.46 | 8730 and 10500 | 10200 and 12700 | -0.0486 (inactive) | -0.442 | 10 nM (inactive) | 64 AU (inactive) |
| CCN(CCCCOC(=O)c1ccc(OC)c(OC)c1)C(C)Cc1ccc(OC)cc1 (stereo not drawn) | 0.98 (inactive) and 0.929 (inactive) | 1.13 and 3.04 | 7620 and 11300 | 7780 and 12200 | 1.33 (inactive) | 0.343 | 10 nM (inactive) | 52 AU (inactive) |
| Nc1c2ccccc2nc2ccccc12 | 2.19 (inactive) | 1 | 782 | 356 | 2.4 (active) | -1.96 | 10 nM (inactive) | 92 AU (inactive) |
| O=c1cc[nH]c(=S)[nH]1 | 0.917 (inactive) | 0.54 | 7500 | 8180 | -0.297 (inactive) | -0.0433 | 10 nM (inactive) | 100 AU (inactive) |
| CC(N)CCCC(C)(C)O (stereo not drawn) | 0.926 (inactive) | 1.29 | 8630 | 9320 | 0.045 (inactive) | 0.396 | 10 nM (inactive) | 160 AU (inactive) |
| CCCCC(CC)CN=C(N)NC(N)=NCCCCCCN=C(N)NC(N)=NCC(CC)CCCC (stereo not drawn) | 0.778 (inactive) | 1.43 | 389 | 500 | -2.81 | 8.3 | 10 nM (inactive) | 88 AU (inactive) |
| Cc1ccccc1OCC(O)CO (stereo not drawn) | 0.91 (inactive) and 0.921 (inactive) | 0.936 and 3.64 | 8610 and 11300 | 9470 and 12300 | -0.331 (inactive) | -0.218 | 10 nM (inactive) | 44 AU (inactive) |
| COc1cc(NS(=O)(=O)c2ccc(N)cc2)ncn1 | 0.902 (inactive) and 0.903 (inactive) | 1.06 and 3.99 | 9390 and 12000 | 10400 and 13300 | 0.538 (inactive) | 0.095 | 10 nM (inactive) | 44 AU (inactive) |
| Nc1ncnc2c1ncn2[C@@H]1O[C@H](COP(=O)(O)O)[C@@H](O)[C@H]1O | 0.848 (inactive) | 1.03 | 9640 | 11400 | 0.774 (inactive) | 0.196 | 10 nM (inactive) | 292 AU (active) |

| Structure (SMILES) | fold change [1, 5] | fold change [1, 6] | cell count [1, 7] | cell count [1, 8] | z-score [2, 9] | z-score [2, 10] | remaining NAD [3] | luciferase signal [4] |
| --- | --- | --- | --- | --- | --- | --- | --- | --- |
| Cc1cc(C)nc(NS(=O)(=O)c2ccc(N)cc2)n1 | 0.847 (inactive) and 0.927 (inactive) and 0.901 (inactive) | 1.07 and 0.872 and 2.46 | 9060 and 8070 and 10900 | 10700 and 8710 and 12100 | -0.0833 (inactive) and 0.863 (inactive) | -0.156 and 0.665 | 10 nM (inactive) | 36 AU (inactive) |
| CC[C@]12CCCN3CCc4c(n(c5ccccc45)[C@@](O)(C(=O)OC)C1)[C@@H]32 | 0.85 (inactive) | 1.33 | 8280 | 9750 | 0.291 (inactive) | -0.0307 | 10 nM (inactive) | 112 AU (inactive) |
| CCN(CC)CCOC(=O)C(c1ccccc1)c1ccccc1 | 0.854 (inactive) and 1.02 (inactive) and 0.902 (inactive) | 1.3 and 0.648 and 3.67 | 8150 and 4320 and 11300 | 9550 and 4250 and 12500 | -0.171 (inactive) and -1.08 (inactive) | 0.0167 and -0.106 | 10 nM (inactive) | 84 AU (inactive) |
| Nc1ncnc2nc[nH]c12 | 0.911 (inactive) and 0.881 (inactive) | 0.822 and 4.73 | 8220 and 12600 | 9020 and 14300 | -0.543 (inactive) | -0.641 | 10 nM (inactive) | 72 AU (inactive) |
| CC1=C(C(=O)O)N2C(=O)[C@@H](NC(=O)[C@H](N)c3ccc(O)cc3)[C@H]2SC1 | 0.85 (inactive) | 1.87 | 8500 | 10000 | 0.444 (inactive) | 0.13 | 10 nM (inactive) | 108 AU (inactive) |
| CN1CCOC(c2ccccc2)c2ccccc2C1 (stereo not drawn) | 0.979 (inactive) and 0.925 (inactive) | 1.1 and 3.08 | 8830 and 11200 | 9020 and 12100 | 0.332 (inactive) | 0.617 | 10 nM (inactive) | 120 AU (inactive) |
| COc1ccc(NS(=O)(=O)c2ccc(N)cc2)nn1 | 0.86 (inactive) and 0.96 (inactive) and 0.867 (inactive) | 1.18 and 0.826 and 3.5 | 7560 and 8690 and 11000 | 8780 and 9050 and 12700 | -0.236 (inactive) and -0.537 (inactive) | -0.178 and -1.12 | 10 nM (inactive) | 28 AU (inactive) |
| CC(C)N=C(N)/N=C(\N)Nc1ccc(Cl)cc1 | 0.874 (inactive) and 0.829 (inactive) | 0.463 and 3.03 | 7740 and 10800 | 8860 and 13000 | -1.19 (inactive) | 0.61 | 10 nM (inactive) | 84 AU (inactive) |
| CCOc1ccc2nc3cc(N)ccc3c(N)c2c1 | 0.785 (inactive) and 0.928 (inactive) | 2.5 and 0.759 | 3210 and 7370 | 4090 and 7950 | 7.85 (active) | 4.68 | 10 nM (inactive) | 32 AU (inactive) |
| CC(Cc1cccc(C(F)(F)F)c1)NCCOC(=O)c1ccccc1 (stereo not drawn) | 0.816 (inactive) | 1.56 | 8560 | 10500 | 0.63 (inactive) | 0.0603 | 10 nM (inactive) | 84 AU (inactive) |
| Cc1ccc(C(=O)C(C)CN2CCCCC2)cc1 (stereo not drawn) | 0.986 (inactive) | 0.455 | 8610 | 8730 | -0.166 (inactive) | -0.145 | 10 nM (inactive) | 40 AU (inactive) |
| NC(=O)N/N=C/c1ccc([N+](=O)[O-])o1 | 0.848 (inactive) and 0.979 (inactive) | 1.31 and 0.64 | 7760 and 9710 | 9150 and 9920 | -0.906 (inactive) | -1.1 | 10 nM (inactive) | 36 AU (inactive) |
| CN1CCC(OC(c2ccccc2)c2ccccc2)CC1 | 0.843 (inactive) and 0.871 (inactive) | 1.44 and 0.876 | 8640 and 11300 | 10200 and 13000 | 0.35 (inactive) | 0.809 | 10 nM (inactive) | 32 AU (inactive) |
| CCn1cc(C(=O)O)c(=O)c2cnc(N3CCNCC3)nc21 | 0.922 (inactive) | 1.25 | 9710 | 10500 | 0.675 (inactive) | 0.0409 | 10 nM (inactive) | 56 AU (inactive) |
| C=CCSCC1Nc2cc(Cl)c(S(N)(=O)=O)cc2S(=O)(=O)N1 (stereo not drawn) | 0.925 (inactive) and 0.942 (inactive) | 0.973 and 1.58 | 8690 and 12000 | 9400 and 12700 | -0.333 (inactive) | -0.472 | 10 nM (inactive) | 40 AU (inactive) |
